Measured values taken from PubChem BioAssay AID1781 (National Center for Advancing Translational Sciences (NCATS), 2009).
Inconclusive results are not listed. Activity calls are given as the source filed them. Calls follow the shape of the dose curve; as a rule, active = well fitted curve in the direction sought with a large enough effect; inconclusive = small, poorly fitted or top-dose-only effect, or effect the other way, or another doubt; inactive = no such curve, though single readings can be large or run the other way.

Target: Pyruvate kinase PKLR (Homo sapiens) (UniProt P30613)
Test: Confirmation Concentration-Response Assay for Activators of Human Liver Pyruvate Kinase
Settings: purified hPK-L, Kinase-Glo ATP luminescence, 1 h; series mostly up to 57.5 µM; activity change, positive = activation: at the top concentration
From the text: Confirmatory assay NIH Chemical Genomics Center [NCGC] Matthew G. Vander Heiden, M.D., Ph.D. [Harvard Medical School, 77 Avenue Louis Pasteur, Boston, MA 02115] NCGC Assay Overview: Human pyruvate kinase liver (hPK-L) enzyme was supplied as a highly purified (>95% pure) preparation from Harvard Medical School and assayed for its ability to generate ATP from ADP using phosphoenolpyruvate (PEP) as a substrate. ATP generation was detected in a coupled reaction by luciferase-mediated luminescence, an ATP-dependent process. Pyruvate kinase substrates, PEP and ADP, were present in the assay at Km and approximately 10-fold below Km respectively. The enzyme was assayed at an intermediate level of activity to screen for both inhibitors and activators.
NCGC Assay Protocol Summary for L-isoform: Three uL of substrate mix (at r.t.) in assay buffer (50 mM Imidazole pH7.2, 50 mM KCl, 7 mM MgCl2, 0.01% Tween 20, 0.05% BSA) was dispensed into white solid bottom 1,536 well microtiter plates so that the final concentrations of substrates in the assay were 0.1 mM ADP and 0.5 mM PEP. 23 nL of compound were delivered by a pin tool and 1 uL of enzyme mix (final concentration of 0.1 nM) in assay buffer (4 degree Celsius) was added. Plates were incubated at room temperature for 1 hour. Two uL of detection mix (Kinase-Glo, Promega; at 4 degree Celsius protected from light) was added and luminescence read by a ViewLux (Perkin Elmer) at 1 second exposure/plate. Data were normalized to the uninhibited (row 31). Additionally, a no enzyme and 5-fold enzyme control was dispensed in row 32, split equally between the two conditions.

Pyruvate kinase PKLR (Homo sapiens), sequence (P30613 whole entry, looked up): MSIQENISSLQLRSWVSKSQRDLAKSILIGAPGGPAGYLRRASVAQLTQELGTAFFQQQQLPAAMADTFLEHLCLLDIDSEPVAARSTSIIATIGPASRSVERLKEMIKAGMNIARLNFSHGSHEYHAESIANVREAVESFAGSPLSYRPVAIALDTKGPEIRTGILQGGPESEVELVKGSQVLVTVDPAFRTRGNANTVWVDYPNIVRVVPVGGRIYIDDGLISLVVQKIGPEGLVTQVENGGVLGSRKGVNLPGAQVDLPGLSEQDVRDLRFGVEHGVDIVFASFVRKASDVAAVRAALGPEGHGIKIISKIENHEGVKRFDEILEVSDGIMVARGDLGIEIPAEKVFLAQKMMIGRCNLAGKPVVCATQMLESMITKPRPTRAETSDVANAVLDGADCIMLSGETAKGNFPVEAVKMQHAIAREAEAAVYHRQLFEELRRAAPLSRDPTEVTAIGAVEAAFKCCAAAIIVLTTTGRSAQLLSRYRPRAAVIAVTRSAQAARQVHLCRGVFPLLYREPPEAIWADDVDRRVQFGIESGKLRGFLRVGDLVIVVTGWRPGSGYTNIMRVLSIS

Activity change, positive = activation, inactive:
Cc1cc2c(s1)c1cnn(Cc3ccc(C(F)(F)F)cc3)c(=O)c1n2C 1.53%
O=S(=O)(NC1CCN(S(=O)(=O)c2c(F)cccc2F)C1)c1ccc2c(c1)OCCO2 (stereo not given) 11.9%
Cn1c2cc(C=O)sc2c2cnn(Cc3ccccc3F)c(=O)c21 -3.97%
COC(=O)c1cc2c(s1)c1cnn(Cc3ccccc3F)c(=O)c1n2C 6.65% [at 28.7 µM]
O=S(=O)(c1ccc2c(c1)OCO2)N1CCN(S(=O)(=O)c2c(F)cccc2F)CC1 -0.662%
O=S(=O)(NC1CCN(S(=O)(=O)c2ccc3c(c2)OCCO3)CC1)c1c(F)cccc1F 9.28%
O=C(c1c(F)cccc1F)N1CCN(S(=O)(=O)c2ccc3c(c2)OCCO3)CC1 -1.57%
O=S(=O)(NCCNS(=O)(=O)c1c(F)cccc1F)c1ccc2c(c1)OCCO2 13.3%
Cc1cc2c(s1)c1cnn(-c3ccccc3)c(=O)c1n2C 8.8%
CCCc1cc(F)c(S(=O)(=O)N2CCN(S(=O)(=O)c3ccc4c(c3)OCCO4)CC2)cc1F -1.3%
CCc1cc2c(s1)c1cnn(Cc3ccccc3F)c(=O)c1n2C -3.21%
O=S(=O)(NC1CCC(NS(=O)(=O)c2c(F)cccc2F)CC1)c1ccc2c(c1)OCCO2 (stereo not given) 12.3%
Cn1c2ccsc2c2ncn(Cc3ccccc3F)c(=O)c21 8.95%
Cn1c2cc(S(C)=O)sc2c2cnn(Cc3ccccc3F)c(=O)c21 (stereo not given) -5.87%
O=S(=O)(c1c(F)cccc1F)N1CCN(S(=O)(=O)c2c(F)cccc2F)CC1 -1.23%
COc1cc2c(s1)c1cnn(Cc3ccccc3F)c(=O)c1n2C 12.5%
Cc1cc2c(s1)c1cnn(Cc3ccc(S(C)(=O)=O)cc3)c(=O)c1n2C 2.28%
O=S(=O)(NCCCCCCNS(=O)(=O)c1c(F)cccc1F)c1ccc2c(c1)OCCO2 9.97%
O=S(=O)(c1ccc2c(c1)OCCO2)N1CCN(S(=O)(=O)c2ccc3c(c2)OCCO3)CC1 10.6%
Cn1ccc2cc(S(=O)(=O)N3CCN(S(=O)(=O)c4c(F)cccc4F)CC3)ccc21 10.8%
Cc1ccc(Cn2ncc3c4sc(C)cc4n(C)c3c2=O)c(C)c1 4.9%
Cc1cc2c(s1)c1cnn(Cc3ccc(Cl)cc3)c(=O)c1n2C -5.43%
COc1ccc(Cn2ncc3c4sc(C)cc4n(C)c3c2=O)cc1 3.19%
Cc1cc2c(s1)c1cnn(Cc3cccc(Cn4ncc5c6sc(C)cc6n(C)c5c4=O)c3F)c(=O)c1n2C 1.6%
Cc1cc2c(s1)c1cnn(Cc3ccc(F)c(F)c3F)c(=O)c1n2C -3.47%
Cn1c2cc(CO)sc2c2cnn(Cc3ccccc3F)c(=O)c21 10.3%
Cn1c2cc([N+](=O)[O-])sc2c2cnn(Cc3ccccc3F)c(=O)c21 12.3%
Cn1c2ccsc2c2cnn(Cc3ccccc3F)c(=O)c21 -5.37%
O=S(=O)(c1ccc2c(c1)OCCO2)N1CCN(S(=O)(=O)c2cccc[n+]2[O-])CC1 -0.719%
Cc1cc2c(s1)c1cnn(Cc3ccccc3F)c(=O)c1n2C(C)C -5.09%
Cc1cc2c(s1)c1cnn(Cc3ccc(-c4ccccc4)cc3)c(=O)c1n2C 2.12%
Cc1nc2ccc(S(=O)(=O)N3CCN(S(=O)(=O)c4c(F)cccc4F)CC3)cc2s1 6.42%
O=C(CN1C(=O)N/C(=C\c2cccn2-c2cccc(C(=O)O)c2)C1=O)Nc1ccccc1F -8.34%

outcome, inactive:
Cc1cc2c(s1)c1cnn(Cc3ccccc3F)c(=O)c1n2C
COc1ccc(S(=O)(=O)N2CCN(S(=O)(=O)c3ccc(OC)cc3)CC2)cc1
